In all, about 300,000 compounds went through this assay and about 37,000 (12%) were called active. Cut-off read from the data, not from the text of the source: active = max response mostly above about 13% (no sharp cut-off); inactive = mostly below about 14%. The full list was thinned out, with actives kept by preference.

This assay can be described thus: Cycloheximide Counterscreen for Small Molecule Inhibitors of Shiga Toxin. Note: read at 38.3 µM for the half of the compounds with a filed dose; 0% is about no effect. Conditions: cell reporter, cycloheximide protein synthesis inhibition counterscreen; active compounds read high. On the technique in general: The purpose of a counterscreen is to sort out artefacts and off-target activity.
For the compound `S=C(NNC(=S)NC1CC2CCC1C2)NC1CC2C=CC1C2` (stereo unspecified), the max response was 4.61% (inactive).

Consider `O=C(NCc1ccc2c(c1)OCO2)c1cc(F)c(F)cc1Cl`, for which the max response is 16.6% (inactive).

As for `O=C(NCc1ccccn1)Nc1ccc(F)cc1`, the max response is -3.36% (inactive).

With `CCc1c2c(nc3ccc(O)cc13)-c1cc3c(c(=O)n1C2)COC(=O)[C@]3(O)CC`, the max response is -1.28% (inactive).

As for `Cc1ccccc1NC(=O)CSc1nc2ccc(Nc3nc(N4CCOCC4)nc(N4CCOCC4)n3)cc2s1`, the max response was -3.62% (inactive).

As for `CCOC(=O)Cc1csc(NC(=O)COc2ccc3c(C)cc(=O)oc3c2)n1`, the max response was 5.78% (inactive).

In the case of `CCCS(=O)(=O)N1CCN=C1SCc1cccc(F)c1`, the max response was -1.71% (inactive).

For `COc1cccc(NC(=O)c2nn(-c3ccc(OC)cc3OC)c(=O)c3ccccc23)c1`, the max response was -9.73% (inactive).

With `COc1ccc(CS(=O)/C(Cl)=C(/Cl)C(=O)Nc2ccc(OC)nc2)cc1` (stereo unspecified), the max response was -16.6% (inactive).

Regarding `COc1ccccc1N1CC(C(=O)Nc2nnc(SCC(=O)NC(C)C)s2)CC1=O` (stereo unspecified), the max response was -0.494% (inactive).

Take `Cc1ccccc1N1CCN(CCCN2C(=O)C3CCCCN3C2=O)CC1` (stereo unspecified): the max response is -0.589% (inactive).

With `COc1ccc(Cl)cc1NC(=O)Cn1nc(-c2ccc(C)cc2)n(C)c1=S`, the max response was 0.595% (inactive).

Turning to `O=C(OCc1ccc([N+](=O)[O-])cc1)c1ccccn1`, the max response was -3.03% (inactive).

For the compound `O=C(Cc1nn[nH]n1)NCCC1=CCCCC1`, the max response was -1.06% (inactive).

For `O=C(c1cnn2ccccc12)N1CCc2ccccc21`, the max response is 66.5% (active).

`CN(Cc1ccccc1)c1nc2c(c(=O)[nH]c(=O)n2C)n1CCSc1nc2ccccc2[nH]1`: the max response is 0.491% (inactive).

`NS(=O)(=O)c1ccccc1NC(=O)c1c(O)c2ccccc2[nH]c1=O`: the max response was 41.2% (active).

For `CN(Cc1ccccc1)C(=O)c1ccc(COc2ccccc2)cc1`, the max response was 7.81% (inactive).

Consider `Cc1cccc(NC(=O)CCn2c(=O)oc3ccccc32)c1`, for which the max response was -4.29% (inactive).

Take `CCCCC(=O)NCc1ccc(F)cc1`: the max response was -4.14% (inactive).

Consider `COc1ccc(/C=N/Nc2ccccc2C(=O)O)cc1`, for which the max response is 38.9% (active).

As to `O=C(COc1ccc(Cl)cc1Cl)NCCCNC(=O)c1cnccn1`, the max response was -1.68% (inactive).

Turning to `CC(C)c1nc2cc(C(=O)NC(C)c3cnn(C)c3)ccc2o1` (stereo unspecified), the max response is 16.9% (active).

In the case of `COc1cc(NC(=O)C2=CC(c3ccc(C)cc3)=NS(=O)(=O)N2C)cc(OC)c1OC`, the max response was -1.64% (inactive).

Turning to `Cc1nc2nc(SCC(=O)c3ccccc3)[nH]c2cc1Br`, the max response was 1.25% (inactive).

As to `C=CCNc1ncnc2ccc(Br)cc12`, the max response is -5.1% (inactive).

`O=C1Nc2cc(Cl)c(Cl)cc2N(O)N1c1cc(Cl)cc(Cl)c1`: the max response was -2.32% (inactive).

Take `O=C(NCCCn1ccnc1)C(=O)c1cn(CC(=O)N2CCCCCC2)c2ccccc12`: the max response is 10.1% (inactive).

`O=C(NC1CCCC1)C1CC(=O)N(c2ccc(F)cc2)C1` (stereo unspecified): the max response was -4.78% (inactive).

For `CC1(C(=O)NNC(=S)NCC2CCCO2)CC1(Cl)Cl` (stereo unspecified), the max response is -4.02% (inactive).

For `COc1ccc(/C(N)=N/OC(=O)Oc2ccccc2)cc1`, the max response is -4.11% (inactive).

Take `COc1ccc2c(c1)CCc1c(C(=O)N3CCc4ccccc4C3)noc1-2`: the max response was 30.1% (active).

Turning to `C=CCSC(CC)(CC)C(N)=O`, the max response is -2.64% (inactive).

`C/C(=N\NC(=O)c1ccccc1F)c1ccccn1`: the max response is 31.8% (active).

Take `CC1CCCC(NC(=O)CN2CCN(Cc3ccc(Cl)cc3)C2=O)C1C` (stereo unspecified): the max response was -4.51% (inactive).

`O=C(CSc1nnc(-c2c[nH]c3ccccc23)o1)c1ccccc1`: the max response is 8.16% (inactive).

With `Cc1ccsc1-c1cc(C(=O)O)c2c(ccc3ccccc32)n1`, the max response is 16.2% (inactive).

Regarding `CC(N=Cc1nc(-c2ccccc2)oc1O)c1ccccc1` (stereo unspecified), the max response is 35.7% (active).

For the compound `O=C(Nc1ccc(S(=O)(=O)N2CCCCCC2)cc1)c1c(F)cccc1F`, the max response was 16.3% (active).

For the compound `O=c1[nH]c2ccc(S(=O)(=O)N3CCCC3)cc2[nH]1`, the max response was -1.27% (inactive).

For the compound `O=C1C2N=NN(CC(=O)N3N=C(c4cccc5ccccc45)CC3c3ccccc3)C2C(=O)N1c1ccccc1` (stereo unspecified), the max response is -3.29% (inactive).

In the case of `Cc1ccc(C(=O)N/C(=C/c2ccco2)C(=O)NCCc2c[nH]c3ccccc23)cc1C`, the max response is 15.8% (active).

As to `O=C(CSc1ccccn1)Nc1nc2c(ccc3ccccc32)s1`, the max response is 15% (inactive).

Consider `Cn1c(CC2Sc3ccccc3NC2=O)nnc1SCC(=O)c1ccc(Cl)cc1` (stereo unspecified), for which the max response was 6.52% (inactive).

With `O=C(NCC(=O)N1CCN(c2ccccc2O)CC1)c1ccc2ccccc2c1`, the max response is 1.36% (inactive).

As to `O=C(Nc1cc(S(=O)(=O)N2CCOCC2)ccc1Cl)c1cc(=O)c2ccccc2o1`, the max response was 2.68% (inactive).

On to `O=C1COc2ccc(S(=O)(=O)NCCc3ccc(Cl)cc3)cc2N1`, for which the max response was -8.47% (inactive).

Turning to `Cc1ccc(N2CCN(C3=NC(=O)/C(=C\c4cccs4)S3)CC2)cc1`, the max response was 3.49% (inactive).

As for `COc1cc(OC)cc(-c2nnc(N(C)C(=O)c3ccncc3)s2)c1`, the max response was -2.59% (inactive).

As to `CCC(CC)c1nnc(NC(=O)/C=C/c2ccco2)s1`, the max response was 17.5% (inactive).

As for `O=C(NCCCn1ccnc1)c1cc2c(s1)CCCC2`, the max response is -2.62% (inactive).

On to `C/C(=N/OC(=O)c1cccc(C(F)(F)F)c1)c1cnccn1`, for which the max response was -2.87% (inactive).

With `CC(=O)c1ccc(NC(=O)Cn2c(=O)oc3ccccc32)cc1`, the max response was 0.709% (inactive).

Take `COc1cccc(NC(=O)CC(c2ccc(OC(C)C)cc2)c2ccccc2OC)c1` (stereo unspecified): the max response was 2.51% (inactive).

As for `Cc1ccc(NC(=O)CN(C)Cc2ccc(F)cc2)c([N+](=O)[O-])c1`, the max response is 12.6% (active).

Regarding `O=C(c1ccc(F)cc1)c1c[nH]c(C(=O)NCc2cccnc2)c1`, the max response was 0.811% (inactive).

Regarding `CCn1c2ccccc2c2cc(NC(=O)CNC)ccc21`, the max response is -0.552% (inactive).

Turning to `COc1ccc(S(=O)(=O)N2CCN(C(=O)N(C)C)C2C)cc1` (stereo unspecified), the max response is -6.24% (inactive).

Turning to `CC(=O)Oc1ccc(C)cc1N1C(=O)c2ccc(C(=O)O)cc2C1=O`, the max response was 6.31% (inactive).

As for `O=C(O)c1ccc(/C=N/Nc2nc(N3CCCCC3)nc(N3CCCCC3)n2)cc1`, the max response was -2.21% (inactive).

With `Cc1ccc2nc(N3C(=O)C(O)=C(C(=O)c4ccco4)C3c3cccc(O)c3)sc2c1` (stereo unspecified), the max response was 23.5% (active).

As for `COc1ccc(Cl)cc1C(=O)NCc1cn(C)nc1C`, the max response is -4.09% (inactive).

Consider `N=c1c2c3c(sc2nc2n1CCCCC2)CCCC3`, for which the max response is 15% (inactive).

As to `COc1ccc(OC)c(-c2c(=O)n(OCc3ccccc3Br)c3ccccc3[n+]2[O-])c1`, the max response is -4.9% (inactive).

With `O=C(NCC(=O)N(Cc1cccs1)C(C(=O)NC1CCCCC1)c1ccco1)c1cccs1` (stereo unspecified), the max response is -2.31% (inactive).

Consider `O=C(CNC(=O)c1ccc(Br)o1)Nc1ccccc1`, for which the max response was -2.14% (inactive).

Consider `O=C(Nc1ccc2sc3ccccc3c(=O)c2c1)c1ccccc1Cl`, for which the max response was 40.4% (active).

`Cc1ccc(C(=O)c2ccc(N3CCN(C)CC3)c([N+](=O)[O-])c2)cc1`: the max response is 18.7% (active).

In the case of `C/C(=N\NC(=O)c1ccc2ccccc2c1)c1cccnc1`, the max response was 34.4% (active).

For the compound `COc1ccc2oc(C(=O)NCC(Cc3ccccc3)N(C)C)c(C)c2c1` (stereo unspecified), the max response is 12% (active).

As to `CC(=O)Nc1cccc(/C(C)=N/NC(=O)c2c(-c3ccccc3Cl)noc2C)c1`, the max response is 0.404% (inactive).

For the compound `Cc1cccc(NC(=O)COc2ccccc2C)n1`, the max response is 47.9% (active).

As to `O=[N+]([O-])c1ccc2c(c1)C(O)n1nc(-c3ccccc3)nc1S2` (stereo unspecified), the max response was -1.52% (inactive).

For the compound `COc1cccc(CCNC(=O)c2cccc(NC(=O)C3=C(C)OCCS3)c2)c1`, the max response was 12% (inactive).

Turning to `COc1cccc(CC2(CO)CCCN(CC3=Cc4cc(OC)ccc4OC3)C2)c1` (stereo unspecified), the max response is -0.657% (inactive).

In the case of `O=C(O)c1ccccc1-c1ccccc1C(=O)Nc1nccs1`, the max response is -6.56% (inactive).

`Cc1ccnc(NC(=O)CCCOc2ccccc2)c1`: the max response is 9.11% (inactive).

In the case of `C/C(=N\Nc1nc(Nc2ccccc2)nc(N2CCOCC2)n1)c1cccs1`, the max response is 14.5% (inactive).

On to `CCOC(=O)Cn1c(=O)sc2cccc(Cl)c21`, for which the max response was -1.55% (inactive).

Consider `CC1=C(C(=O)OC2CCCCC2)C(c2ccccc2F)NC(=O)N1` (stereo unspecified), for which the max response was 13.8% (inactive).

Turning to `Cc1nc2ccccc2c(=O)n1NC(=O)c1ccccc1`, the max response is -1.37% (inactive).

With `O=C(Nc1ccccc1N1CCN(C(=O)c2ccccc2)CC1)c1ccc2c(c1)OCO2`, the max response is -1.45% (inactive).

Consider `CN(C)CCOC1c2ccccc2-c2ccccc21`, for which the max response is 0.251% (inactive).

Consider `CC(=O)N1CCSc2ccc(S(=O)(=O)N3CCC(C)CC3)cc21`, for which the max response was 11.3% (inactive).

As to `Cc1nc2cc(NCc3cccs3)ccc2n1C`, the max response is 51.1% (active).

Consider `Cc1[nH]n(C(N)=S)c(=O)c1N=Nc1ccc(Cl)cc1Cl`, for which the max response was 12.2% (inactive).

As for `Cc1cc(S(=O)(=O)NCC(C)C)ccc1OCC(=O)NC1CC1`, the max response is 1.55% (inactive).

Consider `CCC(=O)N1c2ccccc2NC2=C(C(=O)CCC2)C1c1ccco1` (stereo unspecified), for which the max response was -5.4% (inactive).

For `COc1ccc(-c2nn(C)c(=O)c3ccccc23)cc1CNC(=O)C1CCCCC1`, the max response was -2.76% (inactive).

On to `COc1ccc2cc(C(=O)O)n(CC(=O)c3ccccc3)c2c1`, for which the max response was -1.7% (inactive).

As to `Cc1ccc(NC(=O)Cn2c(=O)n(CCC(=O)NC3CCN(Cc4ccccc4)CC3)c(=O)c3ccccc32)cc1`, the max response is -1.8% (inactive).
